Assay results taken from PubChem BioAssay (NCI).
About 79,000 compounds went through this panel and 15% of them were active in at least one assay; those are over-represented in the sample as a whole. Values without a mark were called inactive. Calls of active or inactive are those of the source. Cut-off read from the data, not from the text of the source: active = growth inhibition above about 70%; inactive = the rest.

Columns and labels:
[1] = NCI Yeast Anticancer Drug Screen. Data for the rad50 strain (AID 155);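 note: 0% = growth of vehicle-only cultures of the same strain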; conditions: S. cerevisiae rad50 strain growth inhibition, hits give high values
How it was run: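 Readout: growth inhibition relative to vehicle-treated cultures. Compound exposure was carried out in a genetically defined yeast strain deficient in DNA damage repair.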

[2] = NCI Yeast Anticancer Drug Screen. Data for the mec2-1 strain (AID 157); conditions: S. cerevisiae mec2-1 strain, hits give high values
How it was run: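 Each compound was tested on mec2-1 yeast, a strain altered in DNA damage repair or cell cycle control. Growth inhibition is reported relative to vehicle.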

[3] = NCI Yeast Anticancer Drug Screen. Data for the sgs1 mgt1 strain (AID 161);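 note: 0% = growth of cultures given vehicle only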; conditions: S. cerevisiae sgs1 mgt1 strain, hits give high values
How it was run: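 Genetically altered yeast, compound exposure, growth inhibition relative to vehicle.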

[4] = NCI Yeast Anticancer Drug Screen. Data for the cln2 rad14 strain (AID 165);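 note: 0% = growth equal to vehicle treated cultures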; conditions: S. cerevisiae cln2 rad14 strain, hits give high values
How it was run: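 Test compounds were added to cln2 rad14 yeast cultures; inhibition of growth was then determined by comparison with vehicle treatment.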

[5] = NCI Yeast Anticancer Drug Screen. Data for the bub3 strain (AID 167); conditions: S. cerevisiae bub3 mutant strain, hits give high values
How it was run: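 Readout: yeast growth inhibition, expressed relative to vehicle-only wells. The test organism is a mutant strain from a panel with lesions in DNA repair or checkpoint genes.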

[6] = NCI Yeast Anticancer Drug Screen. Data for the mlh1 rad18 strain (AID 175); conditions: S. cerevisiae mlh1 rad18 strain growth inhibition, hits give high values
How it was run: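 Inhibition values reflect reduced growth of mutant yeast versus vehicle-treated controls following compound exposure; the mutations affect DNA damage repair.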

[7] = at 5.0 µM (retest, dose inferred, filed as 0.5)
[8] = at 50.0 µM (retest, dose inferred, filed as 5.0)

SMILES | growth inhibition [1, 7] | growth inhibition [1, 8] | growth inhibition ([1]; at 50.0 µM) | growth inhibition [2, 7] | growth inhibition [2, 8] | growth inhibition ([2]; at 50.0 µM) | growth inhibition [3, 7] | growth inhibition [3, 8] | growth inhibition ([3]; at 50.0 µM) | growth inhibition [4, 7] | growth inhibition [4, 8] | growth inhibition ([4]; at 50.0 µM) | growth inhibition [5, 7] | growth inhibition [5, 8] | growth inhibition ([5]; at 50.0 µM) | growth inhibition [6, 7] | growth inhibition [6, 8] | growth inhibition ([6]; at 50.0 µM)
Cn1c(CN(Cc2nc3ccccc3n2C)Cc2nc3ccccc3n2C)nc2ccccc21 | 7% | 73% (active) | 76.7% (active) | 2% | 85% (active) | 87.9% (active) | 3% | 72% (active) | 69.7% | 3% | 89% (active) | 68.8% | 4% | 47% | 56.2% | 3% | 80% (active) | 56%
CCCCCCCCCCCCCCNCCC(=O)O | -8% | 99% (active) | 99.1% (active) | 23% | 100% (active) | 99.5% (active) | 2% | 98% (active) | 99.1% (active) | -8% | 99% (active) | 99.2% (active) | -6% | 99% (active) | 99.3% (active) | -13% | 99% (active) | 99.3% (active)
O=C1/C(=C/c2ccccc2)CN(C(=O)CCN2CCCC2)C/C1=C\c1ccccc1 | 5% | 83% (active) | 91.8% (active) | 10% | 86% (active) | 90.5% (active) | 99% (active) | 96% (active) | 91.3% (active) | 99% (active) | 96% (active) | 89.7% (active) | 99% (active) | 96% (active) | 92.2% (active) | 2% | 89% (active) | 90.5% (active)
N#CC(Cc1ccc(CC(C#N)(c2ccccc2)c2ccccn2)cc1)(c1ccccc1)c1ccccn1 (stereo not drawn) | -1% | 3% | 20.9% | -2% | 3% | 34.5% | -4% | -1% | 10.9% | -6% | 1% | 2.75% | -2% | -8% | 35.4% | -2% | 2% | 14.8%
CN1C(=O)c2ccccc2C1(c1ccccc1)c1ccccc1 | 0% | 90% (active) | 30.1% | 2% | 96% (active) | 14.8% | 4% | 98% (active) | 20.9% | 13% | 37% | 43.1% | 5% | 62% | 45.1% | 15% | 95% (active) | 56.9%
S=C(Nc1ccccc1)[S][Sb]([S]C(=S)Nc1ccccc1)[c]1ccccc1 | -5% | 80% (active) | 41.4% | -6% | 98% (active) | 20% | -56% | 77% (active) | 43.1% | -8% | 34% | 12.1% | -11% | 25% | 3.15% | -2% | 94% (active) | 63.4%
